Data published in ChEMBL document CHEMBL4513216, “Probing the Open Global Health Chemical Diversity Library for Multistage-Active Starting Points for Next-Generation Antimalarials” (ACS Infect Dis, 2020).
In all, about 68,000 compounds went through this assay and about 2,700 (4%) showed an effect of 50% or more. This excerpt belongs to a sample that is enriched for strong results.

tested on: Plasmodium berghei; assay: Screen against P. berghei liver stage (PbLuc), transformed with Luciferase, at 2uM; type: functional, HepG2; conditions: tested at 2 uM

**Q.** Which INHIBITION does the source give for `CC(C)COC(C)C(=O)N1CCCCCC1` (stereo not given) here?
**A.** The INHIBITION was 7.46%.

**Q.** For `CS(=O)(=O)Cc1ccc(CNC(=O)c2cccnc2O)cc1`, which INHIBITION is on record?
**A.** The INHIBITION was -4.5%.

**Q.** Which INHIBITION does the source give for `COCCOCCC(=O)Nc1c(-c2ccc(F)cc2)ncn1C` here?
**A.** Its INHIBITION is 35.68%.

**Q.** How did the INHIBITION turn out when `COc1ccc2c(c1)C1(CCN(Cc3cccnc3)CC1)N(C)CC2` was run?
**A.** Its INHIBITION is 64.92%.

**Q.** Which INHIBITION does the source give for `O=C1CCCN1CCCNCc1cc(O)c2cccc(F)c2n1` here?
**A.** Its INHIBITION is 53.12%.

**Q.** How did the INHIBITION turn out when `CC(=O)N1CC2(CCCN2Cc2ccc(Cl)cc2)Cc2ccccc21` (stereo not given) was run?
**A.** Its INHIBITION is 6.9%.

**Q.** With `Cc1noc(C)c1-c1cncc(CC2CCN(C(=O)c3cc[nH]n3)C2)n1` (stereo not given) as the compound, how does the INHIBITION read?
**A.** Its INHIBITION is 61.16%.

**Q.** With `COCC1CN(Cc2ccoc2)Cc2nn(C)cc21` (stereo not given) as the compound, how does the INHIBITION read?
**A.** Its INHIBITION is 17.69%.

**Q.** For `Cc1nccn1C1CCCN(C(=O)c2ccc3c(c2)nnn3C)C1` (stereo not given), which INHIBITION is on record?
**A.** Its INHIBITION is 1.61%.

**Q.** `CN(C)CCN1CCC2(CCN(C(=O)c3cccnc3)CC2)C1=O` was tested. Which INHIBITION did it give?
**A.** The INHIBITION was 6.66%.

**Q.** For `N#Cc1cccnc1N1CCCN(C(=O)CCn2cccn2)CC1`, which INHIBITION is on record?
**A.** Its INHIBITION is 41.76%.

**Q.** Which INHIBITION does the source give for `CCOCCC(=O)N1CCCCC1CCn1cccn1` (stereo not given) here?
**A.** Its INHIBITION is 30.25%.

**Q.** How did the INHIBITION turn out when `NC(=O)N1CCC2(CCN(C(=O)c3cccnc3)CC2)C1` was run?
**A.** Its INHIBITION is -14.06%.

**Q.** How did the INHIBITION turn out when `Cc1nnsc1C(=O)N1C[C@@H]2CC[C@H]1CN(c1cnccn1)C2` was run?
**A.** The INHIBITION was 28.73%.

**Q.** For `O=C(NCC1CCOC1)c1cc(-c2ccc(F)cc2)[nH]n1` (stereo not given), which INHIBITION is on record?
**A.** Its INHIBITION is -22.69%.

**Q.** How did the INHIBITION turn out when `NC(=O)CN1CC2(CCC1=O)CCN(Cc1cc(F)ccc1Cl)CC2` was run?
**A.** The INHIBITION was 23.7%.

**Q.** For `Cc1nc(C)n(C2CCCN(C(=O)CCCc3ccccn3)C2)n1` (stereo not given), which INHIBITION is on record?
**A.** Its INHIBITION is 70.27%.

**Q.** How did the INHIBITION turn out when `Cc1nc(C2CCCN(C(=O)CCCn3cccn3)C2)sc1C` (stereo not given) was run?
**A.** Its INHIBITION is 15.67%.

**Q.** For `CCc1c(C(=O)NCC(=O)OCC2CC2)cnn1-c1ccc(C)cc1`, which INHIBITION is on record?
**A.** Its INHIBITION is -14.3%.

**Q.** `CCN1C(=O)C(c2ccccc2)CC12CCN(Cc1cccnc1)CC2` (stereo not given) was tested. Which INHIBITION did it give?
**A.** Its INHIBITION is 52.36%.

**Q.** How did the INHIBITION turn out when `COC(=O)N1CCC(Oc2ccc(C(=O)NCCN(C)C)cc2Cl)CC1` was run?
**A.** Its INHIBITION is 30.62%.

**Q.** For `c1ccc(-c2ncn(CCCN3CCOCC3)c2-c2ccncc2)cc1`, which INHIBITION is on record?
**A.** The INHIBITION was 64.9%.

**Q.** With `COc1ncc(C2(O)CCN(Cc3ccc(F)c(F)c3)CC2)c(OC)n1` as the compound, how does the INHIBITION read?
**A.** Its INHIBITION is 10.83%.

**Q.** Which INHIBITION does the source give for `COc1ccccc1C(=O)Nc1cc(CC(C)C)nn1C` here?
**A.** The INHIBITION was 56.02%.

**Q.** `CN(Cc1nc2ccccc2[nH]1)C(=O)CN(C)c1ccccc1` was tested. Which INHIBITION did it give?
**A.** The INHIBITION was -20.08%.

**Q.** For `COc1cc2c(cc1-c1nc3c(cnn3C(C)C3CC3)[nH]1)OCO2` (stereo not given), which INHIBITION is on record?
**A.** The INHIBITION was 67.28%.

**Q.** For `N#CCCNC(=O)CSc1cc(F)ccc1F`, which INHIBITION is on record?
**A.** The INHIBITION was 51.83%.

**Q.** For `Cc1ccccc1CSCCn1nc2ccccn2c1=O`, which INHIBITION is on record?
**A.** The INHIBITION was 6.3%.

**Q.** Which INHIBITION does the source give for `CC1CCN(C(=O)c2cccc3ncccc23)CC1` here?
**A.** The INHIBITION was -29.11%.

**Q.** `Cc1cccc(CN2CCc3onc(CN(C)C)c3C2)n1` was tested. Which INHIBITION did it give?
**A.** Its INHIBITION is 26.77%.

**Q.** With `CCN(C)C[C@@H]1CN(S(=O)(=O)c2ccc(OC)cc2)C[C@@H]1CO` as the compound, how does the INHIBITION read?
**A.** The INHIBITION was 76.82%.

**Q.** `CC(C)(C(=O)NCC(=O)NCc1ccccc1)c1ccccc1F` was tested. Which INHIBITION did it give?
**A.** Its INHIBITION is -3.22%.

**Q.** How did the INHIBITION turn out when `c1ccc(CCN2CCCC(c3ccnc4nccn34)C2)cc1` (stereo not given) was run?
**A.** Its INHIBITION is 32.74%.

**Q.** For `CCCSCC(=O)N1C[C@H]2CC[C@@H](C1)N(Cc1ccccn1)C2=O`, which INHIBITION is on record?
**A.** Its INHIBITION is 60.9%.

**Q.** For `CN1CCN(c2cccc(Cl)c2CNCCS(C)(=O)=O)CC1`, which INHIBITION is on record?
**A.** Its INHIBITION is 4.42%.

**Q.** `CCCC(=O)Nc1ccc2c(c1)C1(CCOCC1)CN2CCOC` was tested. Which INHIBITION did it give?
**A.** The INHIBITION was 39.44%.

**Q.** Which INHIBITION does the source give for `CNc1nc(C)c(C(=O)N2CCC(C(O)Cc3ccccc3)CC2)s1` (stereo not given) here?
**A.** Its INHIBITION is 40.88%.

**Q.** For `COc1cc2c(cc1CNCc1ccnc(-n3cccn3)c1)OC(C)C2` (stereo not given), which INHIBITION is on record?
**A.** Its INHIBITION is 17.61%.

**Q.** With `CCCC1(CO)CCCN(C(=O)CCCn2nc(C)cc2C)C1` (stereo not given) as the compound, how does the INHIBITION read?
**A.** The INHIBITION was 1.1%.

**Q.** How did the INHIBITION turn out when `Cc1cnn(C2CN(Cc3nc(-c4ccsc4)no3)C2)c1` was run?
**A.** The INHIBITION was 56.02%.

**Q.** How did the INHIBITION turn out when `c1csc(-c2noc(CCCNC3CCc4ncnn4C3)n2)c1` (stereo not given) was run?
**A.** Its INHIBITION is -15.69%.

**Q.** With `Cc1c(C(=O)N2CC(C)(C)C2(C)C)nnn1-c1cccc2cnccc12` as the compound, how does the INHIBITION read?
**A.** Its INHIBITION is -107.15%.

**Q.** How did the INHIBITION turn out when `O=C(NCCNc1ncccn1)C1CC(=O)N(Cc2ccccn2)C1` (stereo not given) was run?
**A.** Its INHIBITION is 35.65%.

**Q.** Which INHIBITION does the source give for `Cc1c(CN2CCCC(C(=O)Nc3ccccc3)C2)cc(C#N)n1C` (stereo not given) here?
**A.** The INHIBITION was 9.63%.

**Q.** Which INHIBITION does the source give for `COCCN(CC1CC1)c1nc(CCN)nc2sc(C)c(C)c12` here?
**A.** The INHIBITION was 13.65%.

**Q.** How did the INHIBITION turn out when `O=C1CCSCC(C(=O)N2CCCC2)N1` (stereo not given) was run?
**A.** Its INHIBITION is 19.35%.

**Q.** How did the INHIBITION turn out when `CN1CCC(N(C)CCC(=O)N2CCC(Oc3ccc(Cl)cc3)CC2)C1` (stereo not given) was run?
**A.** The INHIBITION was 8.75%.

**Q.** Which INHIBITION does the source give for `COCCC(=O)N1C[C@@H](c2ccccc2F)[C@@]2(CCCC(=O)N2)C1` here?
**A.** Its INHIBITION is -6.19%.

**Q.** How did the INHIBITION turn out when `COCC(=O)N1CCC2(CC1)COCCN2Cc1ccc(F)cc1` was run?
**A.** The INHIBITION was -5.65%.

**Q.** With `Cn1c2ncccc2c(=O)n1CC(=O)NCCc1c(F)cccc1F` as the compound, how does the INHIBITION read?
**A.** Its INHIBITION is -0.83%.

**Q.** Which INHIBITION does the source give for `COc1ccc(CCC(=O)NC2CCC(O)CC2)cc1OC` (stereo not given) here?
**A.** Its INHIBITION is -59.24%.

**Q.** Which INHIBITION does the source give for `CC(C)c1n[nH]c(C(=O)Nc2cc[nH]n2)c1Br` here?
**A.** Its INHIBITION is 11.18%.

**Q.** With `Cc1cccc2nc(CSCC(=O)Nc3nnc(C(C)C)s3)cc(=O)n12` as the compound, how does the INHIBITION read?
**A.** The INHIBITION was 52.21%.

**Q.** `COc1ccc(CN2CCO[C@H]3[C@H](OCc4ccncc4)CC[C@@H]32)cc1` was tested. Which INHIBITION did it give?
**A.** The INHIBITION was -3.18%.

**Q.** For `CNC(=O)C(NC(=O)c1nccn2ccnc12)c1ccc(F)c(F)c1` (stereo not given), which INHIBITION is on record?
**A.** The INHIBITION was 29.53%.

**Q.** `CCCc1nc(C)cc(N2CCC3(CCC(=O)N(CCCO)C3)CC2)n1` was tested. Which INHIBITION did it give?
**A.** Its INHIBITION is -25.22%.

**Q.** For `O=C(CN1CCCC1)N1CCCC(c2cc(=O)n3c(n2)CCCCC3)C1` (stereo not given), which INHIBITION is on record?
**A.** Its INHIBITION is 18.22%.

**Q.** With `O=c1c(NCc2ccncc2)c(NCC(O)CN2CCOCC2)c1=O` (stereo not given) as the compound, how does the INHIBITION read?
**A.** The INHIBITION was 1.08%.

**Q.** With `COc1cc(CNc2cc(N3CCCC3CO)ncn2)ccn1` (stereo not given) as the compound, how does the INHIBITION read?
**A.** The INHIBITION was 21.39%.

**Q.** For `Cc1noc([C@@H]2C[C@H]3OCC[C@H]3N(Cc3ccoc3)C2)n1`, which INHIBITION is on record?
**A.** Its INHIBITION is 51.26%.

**Q.** How did the INHIBITION turn out when `CC(C)(C(=O)N1CCCC(OCc2cccnc2)C1)n1cccc1` (stereo not given) was run?
**A.** The INHIBITION was 27.81%.

**Q.** How did the INHIBITION turn out when `N#Cc1c(Cl)nsc1NCc1cccnc1OC1CCCC1` was run?
**A.** Its INHIBITION is -59.9%.

**Q.** For `Cc1noc(CNc2ccccc2C(=O)N2CCCC(O)C2)n1` (stereo not given), which INHIBITION is on record?
**A.** The INHIBITION was 74.11%.

**Q.** Which INHIBITION does the source give for `COCCN(C/C=C/c1ccccc1)Cc1ncc[nH]1` here?
**A.** The INHIBITION was -14%.

**Q.** `Cc1nsc(C(=O)NCCc2ccccc2)n1` was tested. Which INHIBITION did it give?
**A.** Its INHIBITION is -7.16%.
